# Screens (PubChem BioAssay)
# Most compounds without a hit are left out; they make up all but 3.6% or so of the library.
# TRHR agonist – agonists of human TRH receptor. TRHR cells, calcium flux fluo-8, FDSS agonist mode. actives 0.18% (n = 360,000). AID 493084. P34981. activation, % at 2 µM; note: 0% is about no effect
#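 Read-out: compound-evoked intracellular calcium rise in TRHR cells, fluo-8 dye, kinetic FDSS fluorescence at 1 s/cycle following a 10-cycle baseline. Cells cultured overnight before dye loading (30 min–1.5 h, RT).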
# D1 ag – activates the human D1 dopamine receptor | activation, % at 2 µM | HEK293 T-REx D1 cells, calcium flux, agonist mode | actives 1% (n = 360,000) | P21728; note: 0% is about no effect
# Target sequence (P21728 whole entry, looked up): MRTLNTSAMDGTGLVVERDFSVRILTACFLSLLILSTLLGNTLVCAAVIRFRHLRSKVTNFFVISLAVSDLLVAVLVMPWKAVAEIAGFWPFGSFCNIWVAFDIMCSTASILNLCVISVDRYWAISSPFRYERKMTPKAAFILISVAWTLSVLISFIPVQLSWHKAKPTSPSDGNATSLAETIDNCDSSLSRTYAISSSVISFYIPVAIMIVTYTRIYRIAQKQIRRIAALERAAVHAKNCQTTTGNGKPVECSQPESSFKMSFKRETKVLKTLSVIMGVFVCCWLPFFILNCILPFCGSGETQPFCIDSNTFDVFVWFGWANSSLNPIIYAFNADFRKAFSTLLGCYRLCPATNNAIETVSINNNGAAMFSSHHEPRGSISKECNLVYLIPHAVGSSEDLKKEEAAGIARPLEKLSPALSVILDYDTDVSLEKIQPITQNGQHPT
#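 Tetracycline-induced HEK293 TREx D1 cells, force-coupled to calcium signalling, were dye-loaded with a no-wash calcium kit. Compound was pin-added after a 10 s baseline. Fluorescence was read kinetically at 1 cycle/s for 180 s, with calcium rises flagged as agonism.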
# LDHA inh – inhibitors of human lactate dehydrogenase A | P00338 | purified LDHA, NADH/diaphorase-resazurin fluorescence; stronger effect = lower value | activity change, % (values are at about 110 or 230 µM) | actives 0.15% (n = 480,000); in the data active = activity change below about -30%;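 note: plate controls were DMSO wells for no effect and wells without enzyme for full effect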
#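 Resorufin fluorescence (ex540/em590), read at 0 and 20 min after diaphorase/resazurin addition, reports the NADH left after a 5 min room-temperature reaction of 2 nM human LDH5 with 0.06 mM NADH and 0.2 mM pyruvate.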
# TRHR enhancer – allosteric enhancers of human TRH receptor; P34981; TRHR cells, fluo-8 calcium fluorescence, EC20 TRH enhancement; enhancement, % at 2 µM; actives 0.66% (n = 360,000); in the data active = enhancement above about 30%; note: 0% is about no effect
#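 Enhancer read-out: after compound pinning and an initial kinetic agonist-mode read, an EC20 of TRH (10 nM final) was injected and fluo-8 calcium signal (Ex 480/Em 530) followed at 1 s/cycle for 100 cycles in TRHR-expressing cells.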
# D1 PAM – enhances dopamine response at the human D1 receptor; P21728; potentiation, % at 10 µM; actives 0.036% (n = 360,000); HEK293 TREx D1 cells, calcium flux, dopamine EC20 potentiation; in the data active = potentiation above about 30%; note: 0% is about no effect
# D1 antagonist – antagonists of human D1 dopamine receptor; P21728; HEK293 TREx D1 cells, calcium flux, dopamine EC80; stronger effect = lower value; activity change, negative = inhibition, % at 10 µM; actives 3.2% (n = 360,000); AID 504652; in the data active = activity change below about -30%; note: % is set by controls: 0 for no effect and ±100 for the full control effect
#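 After overnight tetracycline induction at 30 C, force-coupled D1 HEK293 cells took up a no-wash calcium dye at room temperature. Compounds were added and monitored 180 s, and the response to EC80 dopamine was then recorded.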
# * hit, by the source's call; nt = no result shown. Cut-off read from the data, not from the text of the source, unless noted: active = activation above about 30%; inactive = the rest.
SMILES,TRHR agonist,D1 ag,LDHA inh,TRHR enhancer,D1 PAM,D1 antagonist
O=C(CCNc1nc(Cl)nc2nc[nH]c12)NCCO,nt,nt,8.0,nt,nt,nt
COc1ccc(CC(=O)OCC(=O)NNC(=O)c2ccccc2)cc1,nt,nt,-10.9,nt,nt,nt
O=C(Nc1ccccc1C(=O)N1CCCCC1)c1cnc2ccccc2n1,nt,nt,11.8,nt,nt,nt
O=C(CN1C(=O)NC2(CCCCC2)C1=O)Nc1ccc(F)cc1,0.4,2.4,-4.0,3.7,-3.0,11.1
Cc1cc(NC(=O)c2ccc(OCC3CCCO3)cc2)ccc1Br (stereo unspecified),nt,nt,-7.0,nt,nt,nt
Cn1c(=O)n(CCOc2ccc([N+](=O)[O-])cc2)c2ccccc21,-0.4,0.0,-1.4,11.4,-12.2,-59.1*
CC(NC(=O)CC(C)(C(=O)O)c1ccccc1)c1ccc(Cl)c(Cl)c1 (stereo unspecified),nt,nt,3.0,nt,nt,nt
O=c1c2cc3c(cc2n(Cc2ccccc2)c(=O)n1Cc1nc(-c2ccccc2)no1)OCO3,-0.9,1.2,1.4,10.4,-1.1,-0.5
Clc1ccc2c(c1)C(N1CCNCC1)Cc1ccccc1S2 (stereo unspecified),2.1,9.5,-1.4,2.2,-28.1,-86.4*
CCc1ccc(NC(=O)CC2C(=O)OCCN2CC)cc1 (stereo unspecified),1.4,-0.6,-1.2,8.2,-5.3,-74.6*
C=CCn1c(Oc2ccc(C=O)cc2OCC)nc2c1c(=O)n(C)c(=O)n2C,-0.2,0.8,0.6,1.5,-13.1,-61.3*
Fc1ccccc1Nc1c2c(nc3ccccc13)CCC2,-2.0,2.7,2.7,15.5,-5.2,-33.5*
CC(O)c1ccc(-c2ccc(CNC3CCCC3)o2)cc1 (stereo unspecified),nt,nt,5.4,nt,nt,nt
CC(=O)Nc1ccc(S(=O)(=O)N(C)Cc2ccccc2)cc1,0.3,9.9,-0.6,0.5,-12.6,3.0
CC1=C(C(=O)OC(C)(C)C)C(c2cccc(F)c2)C(C#N)=C(N)O1 (stereo unspecified),nt,nt,8.9,nt,nt,nt
Cc1cccc(Oc2ccc(NC(=O)C3=CC=CN4CCS(=O)(=O)N=C34)cc2)c1,0.0,12.8,-6.2,-3.8,-9.1,-36.3*
O=C(CSc1ccccc1)Nc1cccc(S(=O)(=O)N2CCCC2)c1,-0.7,4.6,-2.0,4.0,-2.1,-31.9*
O=C(Nc1cccnc1)c1cc2nc(C3CC3)cc(C(F)(F)F)n2n1,-0.2,-1.1,-4.2,2.9,-0.7,-31.0*
O=C(Nc1nnc(-c2ccccc2)o1)c1ccc(Cl)cc1,4.9,10.4,2.0,0.5,-9.1,-11.4
C/C(CC(=O)NC1CCCC1)=N\NC(=O)c1ccc([N+](=O)[O-])c(Cl)c1,-0.1,0.8,-0.1,37.6*,-4.7,19.9
CCCCNC(=S)NC(=O)c1ccc([N+](=O)[O-])cc1,0.0,3.3,-0.5,1.7,-6.5,-46.1*
COc1ccccc1OCCn1cc(C(=O)c2ccco2)c2ccccc21,1.3,24.5,-4.0,-1.7,-4.8,-7.3
Cc1ccc(S(=O)(=O)Nc2cc(-c3ccc(Cl)cc3)nn2C)cc1,-1.2,0.7,-13.3,3.9,-4.5,-19.6
Cc1cccc(Cn2nc(C)c(NC(=O)NC3CCCCC3)c2C)c1,nt,nt,0.9,nt,nt,nt
Cc1cc(/C=N/NC(=O)c2cccs2)c(C)n1-c1ccccc1,-0.2,1.2,-2.7,-3.3,-3.1,-39.0*
SMILES,TRHR agonist,D1 ag,LDHA inh,TRHR enhancer,D1 PAM,D1 antagonist
CCOc1ccccc1C(C)N (stereo unspecified),nt,nt,0.4,nt,nt,nt
Cc1cc(SCC(=O)NCCC#N)nc2ccccc12,nt,nt,-19.2,nt,nt,nt
O=C(NC(=S)Nc1ccc(Cl)cc1)c1ccccc1,5.1,13.4,-8.6,9.0,-5.4,-53.2*
CSc1ccc(/C=N/NC(=O)c2ccc(C)c(C)c2)cc1,-0.2,2.5,-48.4*,-3.6,-7.5,-23.8
Cc1ccc2oc3c(c(=O)c2c1)C(c1cccc(O)c1)N(Cc1ccccc1Cl)C3=O (stereo unspecified),-0.4,0.6,-11.7,10.7,0.6,-54.8*
COc1ccc(OCCNC(=S)Nc2cccc3ccccc23)cc1,0.3,3.5,-2.2,0.3,-3.5,-39.3*
CCc1c(C)sc(NC(=O)c2ccccc2)c1C#N,nt,nt,3.5,nt,nt,nt
O=C(CS(=O)(=O)Cc1ccccc1)N1CCN(c2cccc(C(F)(F)F)c2)CC1,0.5,12.5,-2.8,-7.2,-1.7,-33.4*
CC(C)(C)c1ccc(C(=O)Nc2ccc(CCC(=O)O)cc2)cc1,nt,nt,2.5,nt,nt,nt
COc1ccc(C=O)cc1I,nt,nt,-4.4,nt,nt,nt
CCCN1CCc2c(sc(NC(=O)c3ccc(S(=O)(=O)N4CCN(C(=O)OCC)CC4)cc3)c2C(N)=O)C1,4.1,11.9,-4.3,-4.0,-1.0,5.2
COc1cccc(CNC(=O)C2CCN(c3ncnc4c3nc3n4CCCCC3)CC2)c1,-0.8,0.0,-12.6,0.2,-3.4,4.6
CC(=O)Nc1ccc(S(=O)(=O)N(C)CC(=O)N(C)Cc2sccc2C)cc1,0.0,1.3,-2.6,0.8,-9.2,-32.0*
CC(NC(=O)c1n[nH]c(=O)c2ccccc12)c1ccc2ccccc2c1 (stereo unspecified),nt,nt,-1.9,nt,nt,nt
N#Cc1c(-c2cc(Cl)ccc2Cl)csc1N,nt,nt,15.3,nt,nt,nt
CCN(CC(=O)Nc1ccccc1OC)C(=O)CCc1ccccc1,0.3,-3.5,-6.4,39.5*,5.5,7.2
O=C(NCc1cccc(C(F)(F)F)c1)NCc1coc(-c2cccs2)n1,nt,nt,-2.2,nt,nt,nt
COc1ccc(NC(=O)c2cc(-c3ccco3)nc3c2cnn3C(C)C)cc1OC(F)F,nt,nt,-2.5,nt,nt,nt
COc1ccccc1NC(=O)CSc1nc2ccccc2cc1Cc1ccccc1,0.4,6.4,-4.3,-8.0,-2.9,-32.8*
COc1nc2ccccc2nc1N1CCC(C(=O)Nc2c(F)cccc2F)CC1,nt,nt,3.4,nt,nt,nt
O=S(=O)(NCc1ccc(Cl)cc1)c1ccc(N2CCCCS2(=O)=O)cc1,-1.5,20.4,0.2,-0.7,-0.7,-35.1*
O=C(CCCCn1c(=O)[nH]c2ccsc2c1=O)N1CCN(c2cccc(Cl)c2)CC1,-0.2,4.3,5.4,1.2,-0.6,-36.4*
Cc1sc2ncnc(NCC3CCCO3)c2c1C (stereo unspecified),0.2,12.0,-2.2,1.9,-5.0,-30.2*
CCN(CC)c1ccc2cc(-c3nnc(-c4ccccc4)o3)c(=O)oc2c1,223.7*,243.6*,2.5,16.4,6.5,-5.3
CCOc1ccc(S(=O)(=O)Nc2cccc(C(=O)N(C)Cc3cccc(OC)c3OC)c2)cc1,-0.9,7.3,-6.0,2.0,-5.8,-31.9*
COc1ccc(CC(CC(=O)O)C(=O)Nc2ccc(Cl)c(Cl)c2)cc1 (stereo unspecified),0.3,-1.5,-2.2,0.1,14.0,-30.6*
